From PubChem BioAssay (NCATS) come the findings set out here.

Values joined by “and” are separate entries in the source; they are usually repeats but may differ in a detail not shown here. Equal values may be shown once. Inconclusive results are not listed. Some compounds were tested as several samples or in several runs, with calls that do not always agree. Active and inactive are the calls of the source. The call rests on the fitted dose curve; in most records, active means well fitted curve in the direction sought with a large enough effect; inconclusive means small, poorly fitted or top-dose-only effect, or another doubt; inactive means no such curve, though single readings can be large; an effect the other way counts as inactive or inconclusive.

Test [1] is described as follows: Viability qHTS for spleen associated tyrosine kinase inhibitor (SYKi) drug resistant MV4-11 cells (AID 1963824). Further: nearly all actives have a fitted effect of over 35% in size. The essentials: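 CellTiter-Glo luminescence, read 10 min after reagent addition, reports viability after a 72 hr compound exposure. Cells are an MV4-11 line made resistant to SYK inhibition, seeded at 500 per well onto compound-containing plates.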
(Quantitative high-throughput screening tests each substance at several concentrations.)

A short description of test [2]: Quantitative highthroughput screen to assess conditional lethalithy of NOMO1 cells grown in RPMI1640 with untreated serum (RPMI+s) (AID 1963876). Further: nearly all actives have a fitted effect of over 35% in size.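 On Viability: 100% = DMSO wells and 0% = empty wells without cells.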 An outline of the steps:
(§1)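 Each medium arm—HPLM with 10% dialyzed FBS, or RPMI1640 with 5 mM glucose and 10% untreated or dialyzed FBS—was screened against an 11-point, 3-fold compound titration for 48 h at 37 °C, with CellTiter-Glo luminescence as endpoint.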

A short description of test [3]: Quantitative highthroughput screen to assess conditional lethalithy of NOMO1 cells grown in RPMI1640 with dialyzed fetal bovine serum (RPMI+ds) (AID 1963877). Further: nearly all actives have a fitted effect of over 30% in size.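 On Viability: series mostly up to about 46 µM; 100% = DMSO control wells and 0% = empty wells.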 An outline of the steps: as §1
The nature of test [4]: Quantitative highthroughput screen to assess conditional lethalithy of NOMO1 cells grown in Human Plasma-Like Medium with dialyzed fetal bovine serum (HPLM+ds) (AID 1963878). Further: nearly all actives have a fitted effect of over 35% in size.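 On Viability: 100% = DMSO wells and 0% = empty wells on each plate.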 The essentials:
as §1

The nature of test [5]: Quantitative highthroughput screen to assess conditional lethalithy of P12 Ichikawa cells grown in Human Plasma-Like Medium with dialyzed fetal bovine serum (HPLM+ds) (AID 1963879). Further: nearly all actives have a fitted effect of over 35% in size. On Viability: series mostly up to about 46 µM. Conditions: Potency: viability. An outline of the steps: as §1
Test [6] can be described thus: Quantitative highthroughput screen to assess conditional lethalithy of P12 Ichikawa cells grown in RPMI1640 with dialyzed fetal bovine serum (RPMI+ds) (AID 1963880). Further: nearly all actives have a fitted effect of over 35% in size.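 On Viability: 100% = DMSO wells and 0% = empty wells on each plate.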 Conditions: Potency: P12-Ichikawa viability. An outline of the steps:
as §1

Test [7] in a line: Quantitative highthroughput screen to assess conditional lethalithy of P12 Ichikawa cells grown in RPMI1640 with untreated serum (RPMI+s) (AID 1963881). Further: nearly all actives have a fitted effect of over 35% in size.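 On Viability: series mostly up to about 46 µM; 100% = DMSO wells and 0% = empty wells without cells.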 To be noted: Potency: viability. An outline of the steps: as §1
A short description of test [8]: Cellular viability qHTS for adrenocortical cancer (ACC) cell line NCI-H295R (AID 1963990). Further: nearly all actives have a fitted effect of over 60% in size. An outline of the steps: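 Luminescent ATP read-out (CellTiter-Glo, 20 min RT) after 48 h drug exposure of NCI-H295R cells; a titration up to 46 uM final. Data normalized to doxorubicin (100% inhibition) and DMSO (0%); 4-parameter fit gives IC50, max response.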
Test [9] in a line: Quantitative highthroughput screen to assess conditional lethalithy of SEM cells grown in RPMI1640 with unreated serum (RPMI+s) (AID 1963883). Further: nearly all actives have a fitted effect of over 35% in size.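 On Viability: 100% = DMSO wells and 0% = empty wells without cells.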 An outline of the steps:
as §1

The nature of test [10]: Quantitative highthroughput screen to assess conditional lethalithy of SEM cells grown in RPMI1640 with dialyzed fetal bovine serum (RPMI+ds) (AID 1963884). Further: nearly all actives have a fitted effect of over 35% in size.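 On Viability: series mostly up to about 46 µM; 100% = DMSO control wells and 0% = empty wells without cells.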 An outline of the steps:
as §1

The nature of test [11]: Cellular viability qHTS for adrenocortical cancer (ACC) cell line SW-13 (AID 1963989). Further: nearly all actives have a fitted effect of over 65% in size.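 On activity (max response): cells grown in serum-free medium with ITS supplement; on the % scale 0 is the no-effect control and ±100 the full control effect.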 To be noted: SW-13 ACC cells viability, CellTiter-Glo, 48 h; activity (max response): stronger effect = lower value. An outline of the steps:
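SW-13 cells in ITS-supplemented serum-free DMEM were plated overnight, then exposed for 48 h at 37C to compound titrations (up to 46 uM final). Viability was read by CellTiter-Glo luminescence; four-parameter logistic fits gave IC50 and efficacy.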

A short description of test [12]: Quantitative highthroughput screen to assess conditional lethalithy of SEM cells grown in Human Plasma-Like Medium with dialyzed fetal bovine serum (HPLM+ds) (AID 1963882). Further: nearly all actives have a fitted effect of over 35% in size. On Viability: series mostly up to about 46 µM. An outline of the steps:
as §1
Potency means the concentration at half of the fitted maximal effect.

Consider `Nc1ccn([C@@H]2O[C@H](CO)[C@@H](O)C2O)c(=O)n1` (stereo partly drawn), for which the Potency in test [1] is 1.86 µM (active); in test [4], 1.18 µM (active). Moreover, the Potency result in test [2], in [3], in test [5], in test [6], in test [7] and in test [8] was “inactive” in each case.

For the molecule `CC1=C(C(=O)O)N2C(=O)[C@@H](NC(=O)[C@H](N)C3=CCC=CC3)[C@H]2SC1`, the Potency result in [1], in test [2], in [3], in test [4], in test [5] and in test [6] was “inactive” throughout. In addition, the Potency entry in test [7], in [9], in test [10] and in [8] was “inactive” each time. Moreover, in test [11], the activity (max response) is -13.1% (inactive).

Consider `Nc1ccn([C@@H]2C(F)=C(CO)[C@@H](O)[C@H]2O)c(=O)n1`, for which the Potency in test [1] was 1.03 µM (active); in [2] it was 5.24 µM (active); in test [3], 2.95 µM (active); in test [4], 2.63 µM (active); in test [5], 1.66 µM (active); in [6] it was 6.6 µM (active). Also, the Potency in test [10] is 1.48 µM (active).

For `N[C@H](CSC(c1ccccc1)(c1ccccc1)c1ccccc1)C(=O)O`, the results for the Potency in [1], in test [12] and in [10] were 14.8 µM (active), 16.6 µM (active) and 13.2 µM (active), respectively. Also, the Potency result in [2], in test [3], in test [4], in [5], in test [6] and in [8] was “inactive” each time. Besides, in test [11], the activity (max response) was -17.5% (inactive).

As to `COc1ccc(Cc2ccc(NC(N)=O)cc2)cc1-c1cccc(Cl)c1`, the Potency was 18.6 µM (active) in [1] and 28.2 µM (active) in [8]. The Potency result in [2], in test [3], in test [4], in test [5], in [6] and in [7] was “inactive” in each case. Besides, the Potency result in test [12] and in [9] was “inactive” throughout.

On to `NC(=O)c1ccc(N(C(N)=O)c2c(F)cccc2F)nc1-c1ccc(F)cc1F`, for which the Potency in test [1] was 10.3 µM (active) and inactive. In addition, the Potency entry in test [2], in test [3], in test [4], in test [5], in test [6] and in test [7] was “inactive” throughout. For the same molecule, the Potency result in test [9] and in test [8] was “inactive” throughout. Moreover, the activity (max response) in test [11] was -4.37% (inactive).

For the molecule `O=C1C(Cl)=C(NCCN2CCOCC2)C(=O)c2ncccc21`, the Potency is 2.09 µM (active) in test [1]; 10.5 µM (active) in [2]; 9.35 µM (active) in [3]; 14.8 µM (active) in [4]; 20.9 µM (active) in [6]; 23.5 µM (active) in test [7]. The Potency in test [12] is 10.5 µM (active); in [9], 4.69 µM (active); in test [11], 3.55 µM (active); in test [8] it was 3.98 µM (active).

As to `NC(=O)NO`, the Potency entry in [1] and in test [8] was “inactive” each time. Also, the Potency in test [2] is 4.69 µM (active); in [3], 4.18 µM (active); in test [4] it was 2.96 µM (active); in test [5], 9.35 µM (active); in test [6], 9.35 µM (active); in test [7], 16.6 µM (active). Moreover, the Potency in [12] is 3.72 µM (active); in test [9], 4.18 µM (active); in [10], 4.18 µM (active). The activity (max response) in test [11] is 10.6% (inactive) and 4% (inactive).

Consider `C[C@]12CC[C@H](O)CC1=CCC1C2CC[C@]2(C)C(n3cnc4ccccc43)=CCC12` (stereo partly drawn), for which, in test [1], the Potency was 7.42 µM (active). Besides, the Potency entry in test [2], in test [3], in test [4], in test [5], in test [6] and in [7] was “inactive” throughout. Besides, the Potency result in test [12], in test [9] and in test [8] was “inactive” throughout. In addition, the activity (max response) in test [11] was -10.3% (inactive).

As to `O=C(O)CCc1ccc(NCc2cccc(Oc3ccccc3)c2)cc1`, the Potency in test [1] was 16.4 µM (active). Also, the Potency entry in test [2], in [3], in [4], in test [5], in test [6] and in test [7] was “inactive” throughout. Also, the Potency entry in test [9] and in test [8] was “inactive” each time. For the same molecule, the activity (max response) in [11] was -8.89% (inactive).

As to `Cc1c(OCC(F)(F)F)ccnc1CS(=O)c1nc2ccccc2[nH]1` (stereo not drawn), in [1], the Potency is 16.6 µM (active). Moreover, the Potency result in [2], in test [3], in test [4], in test [5], in [6] and in test [7] was “inactive” each time. Further, the Potency result in test [12], in test [9], in [10] and in test [8] was “inactive” each time.

As to `CN(C)CCN1C(=O)c2cccc3cc(N)cc(c23)C1=O`, the Potency is 3.72 µM (active) in test [1]; 14.8 µM (active) in test [2]; 18.7 µM (active) in [3]; 14.8 µM (active) in [4]; 18.7 µM (active) in [5]; 16.6 µM (active) in [7]. In addition, the Potency was 5.9 µM (active) in [12]; 5.26 µM (active) in test [9]; 9.35 µM (active) in test [10]; 22.4 µM (active) in test [11]; 22.4 µM (active) in test [8].

For `CN1c2ccccc2C(=O)N2CCc3c([nH]c4ccccc34)C21` (stereo not drawn), the Potency in [1] was 1.16 µM (active); in test [11] it was 2.24 µM (active); in [8], 1.78 µM (active). Further, the Potency result in [2], in test [3], in [4], in test [5], in test [6] and in test [7] was “inactive” throughout. Moreover, the Potency result in test [12], in test [9] and in [10] was “inactive” throughout.

`O=C(Nc1cccc(Nc2ncc(Br)c(NCCc3cnc[nH]3)n2)c1)N1CCCC1`: the Potency in [1] was 0.132 µM (active); in [2], 5.9 µM (active); in test [3], 11.8 µM (active); in test [4] it was 2.96 µM (active); in test [5] it was 0.662 µM (active); in [9], 0.166 µM (active).

Regarding `Oc1cccc(-c2nc(N3CCOCC3)c3oc4ncccc4c3n2)c1`, the Potency is 0.525 µM (active) in test [1], 15.2 µM (active) in test [12], 1.91 µM (active) in test [9] and 7.62 µM (active) in test [10]. For the same molecule, the Potency entry in test [2], in [3], in test [4], in test [6] and in test [7] was “inactive” throughout.

For `C=C(C)[C@@H]1CC[C@]2(C(=O)O)CC[C@]3(C)[C@H](CC[C@@H]4[C@@]5(C)CC[C@H](O)C(C)(C)[C@@H]5CC[C@]43C)[C@@H]12`, the Potency in [1] was 2.95 µM (active). The Potency result in test [2], in test [3], in test [4], in test [6], in test [7] and in [12] was “inactive” throughout. Moreover, in [8], the Potency entry was “inactive”. In addition, in test [11], the activity (max response) is 19.8% (inactive).

As to `C=CCc1cc(OC)c(O)c(C(=O)NCCO)c1`, the Potency result in test [1], in [2], in test [3], in test [4], in [5] and in [6] was “inactive” in each case. Further, the Potency entry in test [7], in [9], in test [10] and in test [8] was “inactive” each time. The activity (max response) in test [11] is -2.94% (inactive).
